Test results published in PubChem BioAssay (Tox21).
“And” between values parts separate entries of the source, which are not always exact repeats. Identical values can stand only once. Inconclusive results are not listed. The source made the active and inactive calls. Unless noted, the call rests on the fitted dose curve; in most records, active means well fitted curve in the direction sought with a large enough effect in the repeat runs; inconclusive means weak or mixed curves; inactive means no such curve, though single readings can be large; an effect the other way counts as inactive or inconclusive.

What was measured:
[1] = qHTS assay for small molecules that induce genotoxicity in human embryonic kidney cells expressing luciferase-tagged ATAD5 (AID 651632); further: on the % scale 0 is the no-effect control and ±100 the full control effect; nearly all actives have a fitted effect of over 15% in size
Procedure, shortened: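 A rise in luciferase signal from ATAD5-tagged HEK293T cells marks genetic stress. Cells were exposed to compounds for 16 hr at 37C, 5% CO2, then luciferase was quantified after a 30 min room-temperature incubation with Amplite.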

[2] = qHTS assay for small molecule agonists of the p53 signaling pathway - cell viability (AID 651633; calls by dose curve; further: nearly all actives have a fitted effect of over 30% in size; further: potency means the concentration at half of the fitted maximal effect)
Procedure, shortened: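 Viability counter-read: CellTiter-Glo luminescence (30 min, room temperature) in the same p53RE-bla plates. These plates had been exposed to compounds for 16 h at 37 C.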

[3] = qHTS assay for small molecules that induce genotoxicity in human embryonic kidney cells expressing luciferase-tagged ATAD5 - cell viability (AID 651634; calls by dose curve; further: nearly all actives have a fitted effect of over 25% in size; further: potency means the concentration at half of the fitted maximal effect)
Procedure, shortened: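 Cytotoxicity counter-readout: after 15.5 hr compound treatment at 37C, live-cell protease activity in ATAD5-luciferase HEK293T cells measured by CellTiter-Fluor fluorescence, 30 min development at 37C.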

[4] = qHTS assay for small molecule disruptors of the mitochondrial membrane potential - cell viability (AID 720634; calls by dose curve; further: nearly all actives have a fitted effect of over 20% in size; further: potency means the concentration at half of the fitted maximal effect)
Procedure, shortened: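 Cytotoxicity was quantified from ATP content by CellTiter-Glo luminescence in the same wells as the MMP dye read-out. HepG2 (2,000 cells/well) were plated overnight and exposed to compounds for 1 hr at 37 C.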

[5] = qHTS assay for small molecule disruptors of the mitochondrial membrane potential (AID 720635); further: potency means the concentration at half of the fitted maximal effect
Procedure, shortened: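 Mitochondrial membrane potential tracked with Mito-MPS dye, red aggregates (ex 540/em 590 nm) against green monomers (ex 490/em 535 nm). Compound treatment 1 hr at 37C, dye 30 min in HepG2.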

[6] = qHTS assay to test for compound auto fluorescence at 590 nm (red) in HepG2 cells (AID 720674); further: on the % scale 0 is the no-effect control and ±100 the full control effect
Procedure, shortened: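 We screened compounds on adherent HepG2 cells, incubating them for an hour at 37 C in 5% CO2 before reading emission at 590 nm under 540 nm excitation; values reflect equivalence to Rose Bengal sodium fluorescence.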

[7] = qHTS assay to test for compound auto fluorescence at 535 nm (green) in HepG2 cells (AID 720675); further: on the % scale 0 is the no-effect control and ±100 the full control effect
[8] = qHTS assay to test for compound auto fluorescence at 460 nm (blue) in HEK293 cells (AID 720678); further: on the % scale 0 is the no-effect control and ±100 the full control effect
Procedure, shortened: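 HEK293, 2,000 cells/well, 10% dialyzed FBS; attach 4-5 hr 37C; pin compound or DMSO; o/n 37C/5% CO2; fluorescence 405/460 nm; triamterene-equivalent units.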

[9] = qHTS assay to test for compound auto fluorescence at 590 nm (red) in HEK293 cells (AID 720679); further: on the % scale 0 is the no-effect control and ±100 the full control effect
Procedure, shortened: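 Intensity at 540nm excitation and 590nm emission is reported as Rose Bengal sodium-equivalent autofluorescence. Measurements followed overnight exposure (37C, 5% CO2) of HEK293 cells, 2,000 per well, to 23 nL compound.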

[10] = qHTS assay to test for compound auto fluorescence at 535 nm (green) in HEK293 cells (AID 720680); further: on the % scale 0 is the no-effect control and ±100 the full control effect
[11] = qHTS assay to test for compound auto fluorescence at 460 nm (blue) in HEK293 cell free culture (AID 720681); further: on the % scale 0 is the no-effect control and ±100 the full control effect
Procedure, shortened: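 Blue fluorescence (Ex 405/Em 460 nm, triamterene-equivalent) was read immediately after pin transfer of compound or DMSO into medium (DMEM, 10% FBS) without cells.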

[12] = qHTS assay to test for compound auto fluorescence at 535 nm (green) in HEK293 cell free culture (AID 720682); further: on the % scale 0 is the no-effect control and ±100 the full control effect
Procedure, shortened: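 Each library compound, or DMSO control, is added by pintool to medium alone, comprising DMEM and 10% FBS. Emission at 535 nm following 485 nm excitation is quantified against fluorescein.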

[13] = qHTS assay to test for compound auto fluorescence at 590 nm (red) in HEK293 cell free culture (AID 720683); further: on the % scale 0 is the no-effect control and ±100 the full control effect
Procedure, shortened: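 Red-channel autofluorescence of compounds in culture medium (DMEM, 10% FBS), no cells, measured at 540/590 nm. Rose Bengal sodium is the reference fluorophore for equivalence.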

[14] = qHTS assay to test for compound auto fluorescence at 590 nm (red) in HepG2 cell free culture (AID 720684); further: on the % scale 0 is the no-effect control and ±100 the full control effect
Procedure, shortened: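 No cells present: MEM + 10% FBS only. Compound pinned in, red label read (540/590 nm). Activity = fluorescence equivalent to Rose Bengal sodium.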

[15] = qHTS assay to test for compound auto fluorescence at 535 nm (green) in HepG2 cell free culture (AID 720686); further: on the % scale 0 is the no-effect control and ±100 the full control effect
[16] = qHTS assay to test for compound auto fluorescence at 460 nm (blue) in HepG2 cells (AID 720687); further: on the % scale 0 is the no-effect control and ±100 the full control effect
Procedure, shortened: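 Blue-channel autofluorescence (Ex/Em 405/460 nm, triamterene-equivalent) was measured after 1 hr compound exposure at 37 C, 5% CO2. Cells were HepG2, plated overnight at 37 C in MEM plus 10% FBS.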

[17] = target: Glucocorticoid receptor (Homo sapiens) (UniProt P04150); assay: qHTS assay to identify small molecule agonists of the glucocorticoid receptor (GR) signaling pathway (AID 720691; active means well fitted activation curve with a large enough effect in the signal ratio in the repeat runs, not every such curve was filed as active; the % refers to the signal ratio; further: on the % scale 0 is the no-effect control and ±100 the full control effect)
Glucocorticoid receptor (Homo sapiens), sequence (P04150 whole entry, looked up): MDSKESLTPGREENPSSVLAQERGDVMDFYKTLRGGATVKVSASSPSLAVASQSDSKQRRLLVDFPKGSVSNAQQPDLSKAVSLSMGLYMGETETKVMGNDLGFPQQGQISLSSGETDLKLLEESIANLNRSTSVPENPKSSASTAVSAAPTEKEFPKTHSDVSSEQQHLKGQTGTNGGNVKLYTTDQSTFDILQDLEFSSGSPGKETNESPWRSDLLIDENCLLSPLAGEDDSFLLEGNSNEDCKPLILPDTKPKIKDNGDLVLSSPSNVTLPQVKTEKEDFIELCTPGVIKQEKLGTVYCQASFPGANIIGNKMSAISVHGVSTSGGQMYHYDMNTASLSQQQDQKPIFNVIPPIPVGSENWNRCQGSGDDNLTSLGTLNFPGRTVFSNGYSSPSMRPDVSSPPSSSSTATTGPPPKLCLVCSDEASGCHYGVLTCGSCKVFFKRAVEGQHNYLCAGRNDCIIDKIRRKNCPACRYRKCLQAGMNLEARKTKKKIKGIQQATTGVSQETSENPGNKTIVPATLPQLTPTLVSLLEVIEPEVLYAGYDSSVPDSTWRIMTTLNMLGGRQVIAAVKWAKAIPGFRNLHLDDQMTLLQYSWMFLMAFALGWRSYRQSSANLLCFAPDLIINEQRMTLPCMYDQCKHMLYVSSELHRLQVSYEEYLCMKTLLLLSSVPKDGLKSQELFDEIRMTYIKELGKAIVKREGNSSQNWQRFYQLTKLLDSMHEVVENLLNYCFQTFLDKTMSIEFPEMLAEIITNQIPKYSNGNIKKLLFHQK
Procedure, shortened: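 Agonist-mode qHTS in HeLa cells stably expressing a glucocorticoid-response-element beta-lactamase reporter. Fluorescence intensity read with FRET substrate (2 h, room temperature) after 18 h compound treatment at 37 C.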

[18] = qHTS assay to test for compound auto fluorescence at 460 nm (blue) in HepG2 cell free culture (AID 720685); further: on the % scale 0 is the no-effect control and ±100 the full control effect
Procedure, shortened: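 Cell-free plates of MEM plus 10% FBS received 23 nL compound or DMSO vehicle; blue-channel (405/460 nm) intensity scored against triamterene as reference fluorophore.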

[19] = qHTS assay for small molecule agonists of the p53 signaling pathway (AID 651631; calls by dose curve; further: nearly all actives have a fitted effect of over 15% in size; further: potency means the concentration at half of the fitted maximal effect)
Procedure, shortened: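 Beta-lactamase reporter activity under p53 response elements was quantified in HCT-116 cells by FRET fluorescence, following 16 h incubation with test compounds at 37 °C and 2 h substrate development at room temperature.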

[20] = target: Glucocorticoid receptor (Homo sapiens) (UniProt P04150); assay: qHTS assay to identify small molecule antagonists of the glucocorticoid receptor (GR) signaling pathway (AID 720692; active means well fitted inhibition curve with a large enough effect in the signal ratio in the repeat runs, not every such curve was filed as active; the % refers to the signal ratio; further: potency means the concentration at half of the fitted maximal effect)
Procedure, shortened: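 Inhibition of dexamethasone-driven (5 nM final) beta-lactamase expression was measured in GRE-reporter HeLa cells over 18 h at 37C. Fluorescence was read after 2 h with the B/G FRET substrate at room temperature.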

CC(C)Oc1cccc(NC(=O)c2ccccc2C(F)(F)F)c1
active: Potency [4] 30.6 µM | Potency [5] 17.2 µM
inactive: Potency [1] | Potency [2] | Potency [3] | outcome [6] | outcome [7] | Potency [8] | outcome [9] | outcome [10] | Potency [11] | outcome [12] | outcome [13] | outcome [14] | outcome [15] | Potency [16] | Potency [17]

COP(=S)(OC)Oc1cc(Cl)c(Br)cc1Cl
active: Potency [4] 54.5 µM | Potency [5] 6.86 µM
inactive: Potency [1] | Potency [2] | Potency [3] | outcome [6] | outcome [7] | Potency [8] | outcome [9] | outcome [10] | Potency [11] | outcome [12] | outcome [13] | Potency [18] | outcome [15] | Potency [16]

Clc1ccc(C(Cl)(Cl)Cl)c(Cl)c1
active: Potency [5] 61.6 µM
inactive: Potency [1] | Potency [2] | Potency [3] | Potency [4] | outcome [6] | outcome [7] | Potency [8] | outcome [9] | outcome [10] | Potency [11] | outcome [12] | outcome [13] | Potency [18] | outcome [15] | Potency [16]

CCN(CC)c1c([N+](=O)[O-])cc(C(F)(F)F)c(N)c1[N+](=O)[O-]
inactive: Potency [19] | Potency [1] | Potency [2] | Potency [3] | outcome [6] | outcome [7] | Potency [8] | outcome [9] | outcome [10] | Potency [11] | outcome [12] | outcome [13] | outcome [14] | Potency [18] | outcome [15] | Potency [16]

C[C@@H]1O[C@@H](O[C@@H]2C=C3CC[C@@H]4[C@H](CC[C@]5(C)[C@@H](c6ccc(=O)oc6)CC[C@]45O)[C@@]3(C)CC2)[C@H](O)[C@H](O)[C@H]1O
inactive: Potency [1] | Potency [4] | fluorescence, relative to Rose Bengal [6] 0.222% [at 18.6 µM] | fluorescence, % of fluorescein control [7] -0.0054% [at 18.6 µM] | fluorescence, % of triamterene [8] 0.167% [at 18.6 µM] | fluorescence, % of fluorescent control [9] -0.104% [at 18.6 µM] | fluorescence, % of fluorescein [10] 0.0243% [at 18.6 µM] | fluorescence, % of fluorescent control [11] 0.328% [at 18.6 µM] | activity change [12] 0.0268% [at 18.6 µM] | fluorescence, % of fluorescent control [13] -0.024% [at 18.6 µM] | fluorescence, % of Rose Bengal [14] -0.272% [at 18.6 µM] | fluorescence, % of fluorescein control [15] -0.0466% [at 18.6 µM] | fluorescence, % of fluorescent control [16] 0.187% [at 18.6 µM] | Potency [17]
active: Potency [2] 0.0072 µM | Potency [3] 0.0227 µM | Potency [5] 0.0639 µM | Potency [20] 57.4 nM

ClC(Cl)=C(c1ccc(Cl)cc1)c1ccc(Cl)cc1
active: Potency [2] 70.3 µM and 48.6 µM | Potency [5] 22.2 µM and 24.3 µM
inactive: Potency [1] | Potency [3] | Potency [4] | outcome [6] | outcome [7] | Potency [8] | outcome [9] | outcome [10] | Potency [11] | outcome [13] | outcome [14] | Potency [18] | outcome [15] | Potency [16] | Potency [17] | Potency [20]

Cc1ccc(OP(=O)(Oc2ccccc2)Oc2ccccc2)cc1
inactive: Potency [19] | Potency [1] | Potency [2] | Potency [3] | outcome [6] | outcome [7] | Potency [8] | outcome [9] | outcome [10] | Potency [11] | outcome [12] | outcome [13] | outcome [14] | outcome [15] | Potency [16]

c1ccc(Nc2ccc3ccccc3c2)cc1
active: Potency [4] 17.1 µM | Potency [5] 8.58 µM and 13.7 µM
inactive: Potency [1] | Potency [2] | Potency [3] | outcome [6] | outcome [7] | Potency [8] | outcome [9] | outcome [10] | Potency [11] | outcome [12] | outcome [13] | outcome [14] | Potency [18] | Potency [16] | Potency [17] | Potency [20]

[Cl][Sb]([Cl])[Cl]
active: Potency [19] 34.4 µM
inactive: Potency [2] | Potency [4] | outcome [7] | Potency [8] | outcome [9] | outcome [10] | Potency [11] | outcome [12] | outcome [13] | outcome [14] | Potency [18] | Potency [16]

CS(=O)(=O)c1ccc(C(=O)C2C(=O)CCCC2=O)c([N+](=O)[O-])c1
active: Potency [5] 6.98 µM
inactive: Potency [1] | Potency [2] | Potency [3] | Potency [4] | outcome [6] | outcome [7] | Potency [8] | outcome [9] | outcome [10] | Potency [11] | outcome [12] | outcome [13] | outcome [14] | Potency [18] | outcome [15] | Potency [16] | Potency [17]

Clc1ccc(-c2ccc(Cl)c(Cl)c2Cl)c(Cl)c1Cl
inactive: Potency [1] | Potency [3] | outcome [6] | outcome [7] | Potency [8] | outcome [9] | outcome [10] | Potency [11] | outcome [12] | outcome [13] | Potency [18] | outcome [15] | Potency [16]
active: Potency [19] 58.2 µM | Potency [2] 65.3 µM

CCCCCCCCCCCCCC[P+](CCCCCC)(CCCCCC)CCCCCC (tested in a mixture with another compound)
active: Potency [2] 15.4 µM | Potency [3] 21.7 µM | Potency [4] 24.3 µM | Potency [5] 0.243 µM
inactive: Potency [1] | outcome [6] | outcome [7] | Potency [8] | outcome [9] | outcome [10] | Potency [11] | outcome [12] | outcome [13] | outcome [14] | outcome [15] | Potency [16]

CSCCCN=C=S
active: Potency [19] 54.5 µM | Potency [3] 54.5 µM
inactive: Potency [4] | outcome [6] | outcome [7] | Potency [8] | outcome [9] | outcome [10] | Potency [11] | outcome [12] | outcome [13] | outcome [14] | Potency [18] | outcome [15] | Potency [16] | Potency [17]
